Source: PubChem BioAssay (National Center for Advancing Translational Sciences (NCATS))
Shown are actives, neighbours in structure and some others; about 10% of the full set was active somewhere.
G9a block – qHTS Assay for Inhibitors of Histone Lysine Methyltransferase G9a. G9a H3K9 monomethylation, AlphaScreen, 2 h. AID 504332, 2011. 350,000 compounds, 8.8% hits. Histone-lysine N-methyltransferase EHMT2 (Homo sapiens), Q96KQ7. Potency, µM (highest dose often 102 µM), inactives show at the top dose activity, negative = inhibition, actives largely listed as inhibitors; further: on the % scale 0 is the no-effect control and ±100 the full control effect; nearly all actives have a fitted effect of over 75% in size
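Signal arises when biotinylated H3K9 peptide, once monomethylated, bridges streptavidin donor and antibody-captured acceptor beads. Enzyme at 20 nM was preincubated 15 min with test compounds; peptide 500 nM and SAM 20 uM then reacted for 2 h.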
JMJD2A Tudor inh – qHTS Assay for Inhibitors of JMJD2A-Tudor Domain; AlphaScreen JMJD2A-Tudor / H3K4me3 peptide binding; Potency, µM (highest dose often 114 µM), without a hit: at the top dose activity change, negative = inhibition, usual class: inhibitors; Lysine-specific demethylase 4A (Homo sapiens), O75164; AID 504339, 2011; 390,000 compounds, 4.4% hits; further: on the % scale 0 is the no-effect control and ±100 the full control effect; nearly all actives have a fitted effect of over 50% in size
HP1b chromo inh – HTS for Inhibitors of HP1-beta Chromodomain Interactions with Methylated Histone Tails; Chromobox protein homolog 1 (Homo sapiens), P83916; AlphaScreen HP1-beta / biotin-H3K9me3 peptide binding; Potency, µM (highest dose often 114 µM), for the others: top-dose activity change, negative = inhibition, most hits filed as inhibitors; 390,000 compounds, 0.56% hits; further: nearly all actives have a fitted effect of over 70% in size
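HP1-beta protein (50 nM final) preincubated 30 min at room temperature with biotinylated H3(1-18)K9me3 peptide (50 nM) in PBS pH 7.4, 0.01% Tween-20, then compound added for 30 min. AlphaScreen streptavidin donor/nickel chelate acceptor beads (10 ug/mL final), 30 min dark, luminescence read.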
BAZ2B block – qHTS Assay for Inhibitors of BAZ2B; AlphaScreen BAZ2B-H3K14Ac peptide displacement; 360,000 compounds, 4.4% hits; Bromodomain adjacent to zinc finger domain protein 2B (Homo sapiens), Q9UIF8; Potency, µM (series often up to 114 µM), for inactives: top-dose activity change, negative = inhibition, hits mostly inhibitors; further: on the % scale 0 is the no-effect control and ±100 the full control effect; nearly all actives have a fitted effect of over 60% in size
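AlphaScreen displacement of biotin-H3(5-23)K14Ac peptide (50 nM final) from BAZ2B (50 nM final) in PBS pH 7.4, 0.01% Tween-20; complex preformed 30 min RT, then compounds (top 110 uM) 30 min RT, beads 20 min dark.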
GLS inh – qHTS for Inhibitors of Glutaminase (GLS); 410,000 compounds, 0.21% hits; Potency, µM (top dose mostly 45.5 µM), for the others: at the top dose activity change, negative = inhibition, hits mostly inhibitors; GLS enzymatic activity, qHTS titration; further: on the % scale 0 is the no-effect control and ±100 the full control effect
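hKGA; 45 mM KH2PO4 pH 8.2 + 0.02% Tween-20; cpd via pin tool; 1 mM Gln soln; GluOx/HRP/Amplex Red; RT 30 min; fluor. t0 & final.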
* = called active by the depositor; ? = inconclusive; . = no result shown; [ ] = remark or other dose. The call rests on the fitted dose curve; in most records, active means well fitted curve in the direction sought with a large enough effect; inconclusive means small, poorly fitted or top-dose-only effect, or another doubt; inactive means no such curve, though single readings can be large; an effect the other way counts as inactive or inconclusive. Potency means the concentration at half of the fitted maximal effect.

SMILES | G9a block | JMJD2A Tudor inh | HP1b chromo inh | BAZ2B block | GLS inh
COc1ccc(N2CCN(C(=O)c3ccc4nc(N5CCCCC5)sc4c3)CC2)cc1 | 8.9µM* | -25% | 30% | 40µM* | 51%
Nc1nc(-c2ccccc2)c(CC(=O)O)s1 | . | . | . | . | 18%
O=C(NCc1ccco1)c1ccc2c(c1)C(=O)c1ccccc1-2 | ? | -27% | 24% | -30% | -4%
CC(=O)c1cccc(NC(=O)CCNS(=O)(=O)c2cccc(C(C)=O)c2)c1 | -14%[12.7 µM] | -10% | 35% | 10% | 0%
Cc1ccc2[nH]c3c(=O)n(N)c(C)nc3c2c1 | -26% | -8% | -4% | -12% | 8%
Cc1nc2nc(CC(=O)O)[nH]n2c(=O)c1[N+](=O)[O-] | -12%[12.7 µM] | 18µM* | 20% | -16% | -3%
O=C(c1ccc2c(c1)OCO2)C1CCCN(Cc2ccccc2OC(F)F)C1 (stereo unspecified) | . | -10% | 51% | -1% | -5%
CCN(CC)C(=O)c1csc(Nc2ccc(C)cc2)n1 | 13µM* | -33% | -2% | ? | 6%
CC1=NOC(=O)/C1=C\c1ccc(-c2ccccc2Br)o1 | 7.1µM* | 20µM* | ? | 25µM* | ?
O=C1c2ccccc2C(=O)N1C1C(=O)N2CCSC12C(=O)OCc1ccccc1 (stereo unspecified) | . | -2% | 22% | . | 5%
Cc1ccc(-n2ncc(C(=O)N3CCc4ccccc4C3)c2NC(=O)c2ccco2)cc1C | 25µM* | -17% | 15% | -11% | -2%
N#Cc1c(NC(=O)CCC(=O)O)sc2c1CCCCC2 | 45µM* | 45µM* | ? | ? | -1%
CCOC(=O)c1ccccc1NC(=O)COC(=O)C1CC(=O)N(c2ccc3c(c2)OCCO3)C1 (stereo unspecified) | ? | -30% | 17% | -3% | 4%
CC(C)(C)C(=O)N1CCN(c2ccc(NC(=O)c3ccc([N+](=O)[O-])o3)cc2)CC1 | -16%[59 µM] | -17% | 10% | -8% | 17%
O=C(CSc1nc(-c2ccccc2)no1)N1CCN(c2ccc(F)cc2)CC1 | -3%[59 µM] | -1% | 30% | 1% | -8%
Cc1ccc(C)c(OCCCCN2CCCCC2)c1 | 25µM* | 32µM* | -10% | -20% | 0%
Cc1sc[n+](CC(=O)c2ccc(Br)cc2)c1C | 11%[59 µM] | -10% | 22% | -19% | -4%
O=C(O)c1cnn(-c2ccccc2)c1-c1ccncc1 | 50µM* | -27% | 4% | ? | ?
C=CCNc1oc(-c2ccco2)nc1S(=O)(=O)c1ccccc1 | 25µM* | -16% | 12% | -37% | 1%
CCCCOc1ccc(CN2CCC(O)CC2)cc1 | . | 2.8µM* | -29% | ? | -1%
O=C(COc1cc(F)ccc1[N+](=O)[O-])Nc1cccc(S(=O)(=O)NC2=NCCC2)c1 | 3.2µM* | -3% | 21% | 6% | -3%
COc1ccc(S(=O)(=O)N2CCCC2C(=O)Nc2nc3c(s2)CCCC3)cc1 (stereo unspecified) | ? | -36% | 6% | ? | 0%
Cc1nn(Cc2ccc(C(=O)N3c4ccc(F)cc4CCC3C)o2)c(C)c1Br (stereo unspecified) | 50µM* | -26% | 25% | -26% | -2%
CCCNC(=O)C/C(C)=N/NC(=O)C(=O)Nc1ccccn1 | 50µM* | -4% | 73% | -5% | -1%
O=c1[nH]c(-c2ccc(F)cc2)nc2c1sc(=S)n2-c1ccccc1 | 40µM* | ? | 18% | 50µM* | ?
SMILES | G9a block | JMJD2A Tudor inh | HP1b chromo inh | BAZ2B block | GLS inh
CN(CCC#N)C(=S)Nc1ccc(S(=O)(=O)N2CCOCC2)cc1 | -29% | -17% | 20% | . | 0%
Cc1cccc(Cc2nnc(CCC(=O)N(C)Cc3ccncc3C)o2)c1 | ? | -3% | 29% | -27% | -1%
O=C1c2c(O)cc(O)cc2O[C@H](c2ccc(O)c(O)c2)[C@H]1O | 10µM* | -14% | 19% | ? | 14%
N/C(=N\OS(=O)(=O)c1ccc2ccccc2c1)c1ccccn1 | 5µM* | 5µM* | 42% | 20µM* | 4%
CN1C(=O)C(C)(C)c2cc(S(=O)(=O)N3CCCC(C(=O)NCc4ccccc4Cl)C3)ccc21 (stereo unspecified) | 8% | -26% | 7% | -3% | -13%
CC(C)C[C@H](N)c1nnc(S(=O)(=O)Cc2ccc(F)cc2)o1 | ? | -12% | 55% | -26% | 19%
Nc1ccccc1NC(=O)CCn1c(=S)[nH]c2ccccc2c1=O | 45µM* | -6% | 55% | -5% | 15%
Cn1ncc([N+](=O)[O-])c1C(=O)Nc1cccc2ccccc12 | 20%[59 µM] | -14% | 5% | 3% | -19%
COc1ccc(N/N=C(\C#N)C(=O)NCCc2ccc(OC)c(OC)c2)cc1 | 22µM* | ? | 10% | ? | ?
Cn1c(NNC(=O)C(c2ccccc2)c2ccccc2)cc(=O)n(C)c1=O | -33% | -3% | 13% | 0% | 8.9µM*
Cc1ccc(N/N=C(\Cc2nc3ccccc3[nH]2)c2ccccc2)cc1 | 7.1µM* | ? | ? | ? | 5%
N/C(=N\OS(=O)(=O)c1ccc2ccccc2c1)c1ccncc1 | 20µM* | 2% | ? | 1% | 4%
O=C(Cc1cccc([N+](=O)[O-])c1)Nc1ccc(C(=O)N2CCOCC2)cc1 | . | -7% | 29% | . | 7%
O=[N+]([O-])c1ccc(Sc2nccn2Cc2ccccc2)c([N+](=O)[O-])c1 | 45µM* | ? | -33% | ? | 1%
CCOC(=O)C1Nc2ccc(OC(F)(F)F)cc2C2C=CCC12 (stereo unspecified) | . | 25µM* | ? | . | 6%
CCOC(=O)/C(C#N)=C1/C(=O)N(Cc2ccccc2)c2ccccc21 | 25µM* | 25µM* | 14µM* | 25µM* | ?
COc1ccc(-n2c(SCC(C)=O)nc3sc(C)c(C)c3c2=O)cc1 | -5%[0.501 µM] | -10% | 33% | 2% | 2%
C[C@H](CO)N1C[C@H](C)[C@@H](CN(C)Cc2ccc(-c3ccccc3)cc2)Oc2c(NC(=O)Nc3ccc4c(c3)OCO4)cccc2C1=O | . | ? | -3% | . | 5%
O=C(Oc1ccccc1C(=S)N1CCOCC1)c1ccc([N+](=O)[O-])cc1[N+](=O)[O-] | 50µM* | ? | ? | ? | 1%
NC(=O)c1ccc(NC(=O)CCNC(=O)c2ccco2)cc1 | 6%[12.7 µM] | -12% | 31% | -4% | -2%
